# Measurements reported in ChEMBL document CHEMBL3988442, “University of Dundee, Small-Polar-MMV Screening Library” (2021).
# For some of these results: Results with a measured potency or affinity are listed apart.
# Assays:
# Parameters in all cases: scale not given: direction of the effect not stated beside the values
# [1] = target: Protein translocase subunit SecA (Escherichia coli (strain K12)) (UniProt P10408); assay: Assay to Identify E. coli SecA ATPase Inhibitors; assay type: functional; settings: 30 µM
# Protein translocase subunit SecA (Escherichia coli (strain K12)), sequence (P10408 whole entry): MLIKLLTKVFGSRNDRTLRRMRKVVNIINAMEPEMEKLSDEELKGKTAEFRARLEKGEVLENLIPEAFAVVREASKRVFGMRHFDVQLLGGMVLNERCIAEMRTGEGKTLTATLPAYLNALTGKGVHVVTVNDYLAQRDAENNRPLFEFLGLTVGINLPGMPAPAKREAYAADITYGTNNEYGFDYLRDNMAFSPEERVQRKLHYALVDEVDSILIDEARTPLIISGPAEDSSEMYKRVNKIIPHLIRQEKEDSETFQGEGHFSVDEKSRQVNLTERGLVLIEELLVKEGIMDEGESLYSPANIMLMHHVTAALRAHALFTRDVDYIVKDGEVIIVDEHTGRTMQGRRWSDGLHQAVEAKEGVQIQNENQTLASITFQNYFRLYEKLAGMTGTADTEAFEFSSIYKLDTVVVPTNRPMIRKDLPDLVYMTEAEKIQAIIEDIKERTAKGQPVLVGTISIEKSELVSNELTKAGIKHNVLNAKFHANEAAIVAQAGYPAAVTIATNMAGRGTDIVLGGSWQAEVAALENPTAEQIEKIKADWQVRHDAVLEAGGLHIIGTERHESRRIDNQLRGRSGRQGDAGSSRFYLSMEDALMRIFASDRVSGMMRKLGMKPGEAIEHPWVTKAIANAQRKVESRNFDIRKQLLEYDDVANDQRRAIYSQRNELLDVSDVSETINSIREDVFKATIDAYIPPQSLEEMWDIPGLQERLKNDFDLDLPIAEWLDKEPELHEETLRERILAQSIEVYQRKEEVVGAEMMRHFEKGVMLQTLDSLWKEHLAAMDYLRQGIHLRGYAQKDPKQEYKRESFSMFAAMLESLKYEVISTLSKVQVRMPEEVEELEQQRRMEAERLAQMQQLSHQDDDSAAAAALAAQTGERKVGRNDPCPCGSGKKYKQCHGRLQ
# [2] = target: T1, Ubiquitin-activating enzyme e1, putative (Leishmania donovani (strain BPK282A1)) (UniProt E9BSI1); assay: Leishmania donovani Ubiquitin Activating Enzyme (LdE1); assay type: functional; settings: 30 µM
# T1 sequence (whole entry): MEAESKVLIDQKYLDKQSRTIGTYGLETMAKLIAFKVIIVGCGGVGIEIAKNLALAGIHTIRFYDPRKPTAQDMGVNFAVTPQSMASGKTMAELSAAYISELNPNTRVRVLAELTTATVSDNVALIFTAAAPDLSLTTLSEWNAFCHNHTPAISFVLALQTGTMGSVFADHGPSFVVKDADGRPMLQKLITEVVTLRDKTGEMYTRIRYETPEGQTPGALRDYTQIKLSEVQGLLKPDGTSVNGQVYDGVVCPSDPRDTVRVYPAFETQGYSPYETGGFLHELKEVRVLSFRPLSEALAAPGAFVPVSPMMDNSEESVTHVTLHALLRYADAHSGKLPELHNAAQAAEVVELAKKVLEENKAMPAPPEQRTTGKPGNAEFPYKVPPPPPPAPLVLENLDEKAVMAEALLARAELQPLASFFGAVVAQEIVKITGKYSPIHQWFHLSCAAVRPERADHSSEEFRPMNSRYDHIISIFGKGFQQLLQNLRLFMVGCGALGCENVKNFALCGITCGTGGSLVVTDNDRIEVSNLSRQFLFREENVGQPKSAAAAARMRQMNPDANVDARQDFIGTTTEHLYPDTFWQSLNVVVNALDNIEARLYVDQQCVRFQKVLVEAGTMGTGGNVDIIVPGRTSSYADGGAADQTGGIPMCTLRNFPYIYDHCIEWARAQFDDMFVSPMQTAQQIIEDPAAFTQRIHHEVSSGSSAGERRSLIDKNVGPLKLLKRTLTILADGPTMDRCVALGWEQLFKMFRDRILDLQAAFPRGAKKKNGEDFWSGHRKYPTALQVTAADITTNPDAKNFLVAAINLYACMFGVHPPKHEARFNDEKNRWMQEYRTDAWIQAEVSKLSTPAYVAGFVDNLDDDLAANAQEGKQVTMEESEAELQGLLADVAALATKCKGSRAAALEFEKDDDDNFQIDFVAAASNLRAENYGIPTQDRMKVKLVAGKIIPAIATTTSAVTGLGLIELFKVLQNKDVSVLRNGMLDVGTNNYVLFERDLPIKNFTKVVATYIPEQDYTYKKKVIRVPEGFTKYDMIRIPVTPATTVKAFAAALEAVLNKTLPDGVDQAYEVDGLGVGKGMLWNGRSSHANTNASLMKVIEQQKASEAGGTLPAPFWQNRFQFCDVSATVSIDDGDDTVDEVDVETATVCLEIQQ
# [3] = target: Sialic acid-binding Ig-like lectin 9 (Homo sapiens) (UniProt Q9Y336); assay: Hs-Siglec9 ALPHAscreen SOP 20170721; settings: 10 µM
# Sialic acid-binding Ig-like lectin 9 (Homo sapiens), sequence (Q9Y336 whole entry): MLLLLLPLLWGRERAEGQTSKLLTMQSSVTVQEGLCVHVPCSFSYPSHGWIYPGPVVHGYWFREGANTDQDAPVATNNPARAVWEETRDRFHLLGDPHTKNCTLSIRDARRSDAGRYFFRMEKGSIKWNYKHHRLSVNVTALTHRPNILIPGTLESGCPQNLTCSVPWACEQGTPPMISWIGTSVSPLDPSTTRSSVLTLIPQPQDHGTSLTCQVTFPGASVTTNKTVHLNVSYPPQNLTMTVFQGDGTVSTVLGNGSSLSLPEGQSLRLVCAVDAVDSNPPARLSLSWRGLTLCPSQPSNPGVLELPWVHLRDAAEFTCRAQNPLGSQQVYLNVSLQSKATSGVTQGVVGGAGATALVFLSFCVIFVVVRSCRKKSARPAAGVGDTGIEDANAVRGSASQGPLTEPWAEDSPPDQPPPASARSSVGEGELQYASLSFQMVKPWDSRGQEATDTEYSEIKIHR
# Trypanosoma cruzi = assay: Trypanosoma cruzi phosphomannomutase and mannose-1-phosphate guanylyltransferase assay; assay type: functional; settings: 10 µM
# [4] = target: T2, Arginase-2, mitochondrial (Homo sapiens) (UniProt P78540); assay: in vitro enzyme assay to detect the production of urea directly proportional to the activity of Arginase II; assay type: functional; settings: 33.3 µM; note: in the data most compounds retested in dose-response had high values
# T2 sequence (whole entry): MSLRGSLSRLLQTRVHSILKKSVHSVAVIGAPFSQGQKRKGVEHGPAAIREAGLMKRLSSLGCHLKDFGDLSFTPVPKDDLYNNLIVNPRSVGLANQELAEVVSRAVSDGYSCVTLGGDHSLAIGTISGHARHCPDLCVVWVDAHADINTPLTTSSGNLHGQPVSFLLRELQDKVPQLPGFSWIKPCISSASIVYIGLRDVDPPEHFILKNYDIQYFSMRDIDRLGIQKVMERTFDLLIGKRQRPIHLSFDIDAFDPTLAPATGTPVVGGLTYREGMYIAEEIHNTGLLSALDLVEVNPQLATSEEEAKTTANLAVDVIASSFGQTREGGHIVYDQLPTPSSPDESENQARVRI
# [5] = target: T3, Proteasome subunit beta (Trypanosoma cruzi) (UniProt O96673); assay: Trypanosoma cruzi proteasome chymotrypsin-like activity (TcProtChymo) assay.; note: in the data most compounds retested in dose-response had high values; assay type: functional; settings: 9.37 µM
# T3 sequence (whole entry): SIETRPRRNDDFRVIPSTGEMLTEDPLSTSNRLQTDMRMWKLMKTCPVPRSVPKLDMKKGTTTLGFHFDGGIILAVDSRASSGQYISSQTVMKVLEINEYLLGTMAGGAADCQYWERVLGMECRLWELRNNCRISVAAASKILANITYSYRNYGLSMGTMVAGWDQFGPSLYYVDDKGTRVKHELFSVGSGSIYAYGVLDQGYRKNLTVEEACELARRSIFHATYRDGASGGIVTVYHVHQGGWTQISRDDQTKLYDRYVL
# Homo sapiens = organism: Homo sapiens; assay: To identify inhibition of the IFN signalling (Jak-Stat) pathway via expression of an eGFP reporter gene under the control of an IFN-stimulated response element (ISRE) containing MxA promoter.; assay type: functional; settings: 30 µM
# [6] = target: T4, Tyrosyl-tRNA synthetase, putative (Trypanosoma cruzi (strain CL Brener)) (UniProt Q4DSP6); assay: Trypanosoma cruzi tyrosyl tRNA synthetase (TcYRS) _High Tyrosine SOP; assay type: functional; settings: 30 µM; note: in the data most compounds retested in dose-response had high values
# T4 sequence (whole entry): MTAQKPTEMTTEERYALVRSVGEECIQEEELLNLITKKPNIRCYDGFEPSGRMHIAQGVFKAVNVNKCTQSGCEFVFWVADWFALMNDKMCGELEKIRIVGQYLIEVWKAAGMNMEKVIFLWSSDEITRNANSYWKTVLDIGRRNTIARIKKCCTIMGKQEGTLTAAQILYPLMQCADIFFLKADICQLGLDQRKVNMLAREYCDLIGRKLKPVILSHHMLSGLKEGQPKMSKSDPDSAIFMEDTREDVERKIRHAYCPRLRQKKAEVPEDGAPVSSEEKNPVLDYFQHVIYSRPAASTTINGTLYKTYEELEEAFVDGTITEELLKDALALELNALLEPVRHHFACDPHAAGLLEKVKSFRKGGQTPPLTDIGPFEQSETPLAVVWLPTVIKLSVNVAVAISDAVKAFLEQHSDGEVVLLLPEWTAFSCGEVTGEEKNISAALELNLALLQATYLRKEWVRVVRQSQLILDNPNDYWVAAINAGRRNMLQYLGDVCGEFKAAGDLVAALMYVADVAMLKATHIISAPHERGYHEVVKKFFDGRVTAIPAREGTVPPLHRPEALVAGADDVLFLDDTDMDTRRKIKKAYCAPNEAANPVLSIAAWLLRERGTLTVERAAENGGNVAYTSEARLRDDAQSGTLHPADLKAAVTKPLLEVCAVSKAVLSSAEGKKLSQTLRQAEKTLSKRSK
# [7] = target: T4, Tyrosyl-tRNA synthetase, putative (Trypanosoma cruzi (strain CL Brener)); assay: Trypanosoma cruzi tyrosyl tRNA synthetase (TcYRS) SOP; assay type: functional; settings: 30 µM
# [8] = target: Chromo domain-containing protein 1 (Saccharomyces cerevisiae (strain ATCC 204508 / S288c) (Baker's yeast)) (UniProt P32657); assay: ScCHD-1 Enzyme Inhibition Assay; assay type: functional; settings: 30 µM; note: in the data most compounds retested in dose-response had high values
# Chromo domain-containing protein 1 (Saccharomyces cerevisiae (strain ATCC 204508 / S288c) (Baker's yeast)), sequence (P32657 whole entry, the tested form may be a part): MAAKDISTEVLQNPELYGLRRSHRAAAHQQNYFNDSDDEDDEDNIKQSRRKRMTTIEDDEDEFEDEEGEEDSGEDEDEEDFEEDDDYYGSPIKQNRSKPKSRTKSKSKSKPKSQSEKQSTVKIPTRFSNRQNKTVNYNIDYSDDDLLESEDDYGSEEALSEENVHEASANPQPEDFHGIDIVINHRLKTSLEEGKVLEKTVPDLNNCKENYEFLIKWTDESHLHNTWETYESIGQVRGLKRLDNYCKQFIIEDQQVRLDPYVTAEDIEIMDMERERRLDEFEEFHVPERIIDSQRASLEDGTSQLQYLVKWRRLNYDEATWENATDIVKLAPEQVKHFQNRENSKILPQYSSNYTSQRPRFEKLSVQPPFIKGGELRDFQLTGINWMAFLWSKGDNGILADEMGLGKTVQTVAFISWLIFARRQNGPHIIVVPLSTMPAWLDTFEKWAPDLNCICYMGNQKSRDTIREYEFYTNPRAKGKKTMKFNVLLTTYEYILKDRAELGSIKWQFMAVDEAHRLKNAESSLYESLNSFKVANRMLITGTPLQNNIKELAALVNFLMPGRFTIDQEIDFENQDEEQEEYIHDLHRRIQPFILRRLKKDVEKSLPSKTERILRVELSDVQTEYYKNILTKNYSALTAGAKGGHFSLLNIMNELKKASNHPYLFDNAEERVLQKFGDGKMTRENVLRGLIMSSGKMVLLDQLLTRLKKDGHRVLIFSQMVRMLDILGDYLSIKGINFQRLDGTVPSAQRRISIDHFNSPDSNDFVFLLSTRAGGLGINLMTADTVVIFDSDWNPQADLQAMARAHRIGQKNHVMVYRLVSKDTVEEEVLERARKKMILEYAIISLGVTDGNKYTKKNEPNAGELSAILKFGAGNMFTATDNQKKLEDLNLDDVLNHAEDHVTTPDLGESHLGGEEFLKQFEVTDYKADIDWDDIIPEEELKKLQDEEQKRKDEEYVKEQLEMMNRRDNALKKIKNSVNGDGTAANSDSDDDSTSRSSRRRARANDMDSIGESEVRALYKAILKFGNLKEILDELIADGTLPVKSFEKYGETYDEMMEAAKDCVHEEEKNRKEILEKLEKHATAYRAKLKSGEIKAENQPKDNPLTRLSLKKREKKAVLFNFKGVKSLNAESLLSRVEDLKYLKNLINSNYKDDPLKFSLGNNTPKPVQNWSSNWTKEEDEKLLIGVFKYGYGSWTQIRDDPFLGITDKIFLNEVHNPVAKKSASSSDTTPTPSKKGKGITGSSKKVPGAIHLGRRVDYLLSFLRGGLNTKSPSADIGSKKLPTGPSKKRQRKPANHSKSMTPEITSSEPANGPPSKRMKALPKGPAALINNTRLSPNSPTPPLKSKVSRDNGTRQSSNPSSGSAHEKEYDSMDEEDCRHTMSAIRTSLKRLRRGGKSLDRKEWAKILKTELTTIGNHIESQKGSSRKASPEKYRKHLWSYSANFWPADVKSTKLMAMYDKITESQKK
SMILES,Percent Effect [1] [%],Percent Effect [2] [%],Percent Effect [3] [%],Percent Effect (Trypanosoma cruzi) [%],Percent Effect [4] [%],Percent Effect [5] [%],Percent Effect (Homo sapiens) [%],Percent Effect [6] [%],Percent Effect [7] [%],Percent Effect [8] [%]
Cc1cc(C2CCCN2Cc2cc(=O)n(C)c(=O)n2C)on1 (stereo not given),-4.6,2.67,1.58,3.21,0.444,1.27,14.5,2.63,5.13,-4.48
CCn1ncc(NC(=O)c2cc(C3CC3)nc3c2c(C)nn3C)c1C,-5.7,20,-4.48,3.75,-2.21,22,14.6,2.12,15,-28.1
O=C(c1cccs1)N1CC[C@H](O)[C@@H]1Cc1ccccc1,-8.07,9.09,8.03,-0.563,0.457,0.601,23.5,0.966,7.5,-9.97
Cc1cnn(CC2CCCCN2Cc2cc(C)on2)c1 (stereo not given),-1.2,10.3,3.02,-0.282,-0.82,1.45,8.23,1.44,10.8,-2.89
CC(C)c1cc(C(=O)NCCN2CCCS2(=O)=O)n[nH]1,-3.62,15.4,0.501,0.469,4.92,18,-1.8,-4.31,18.1,-2.98
COCCNC(=O)Nc1ccc(F)c(C(N)=O)c1,2.83,15.6,-5.71,-5.04,0.615,8.42,8.95,9.8,16.5,-12.2
CCOCC1CN(Cc2cnn(C)c2)Cc2ncn(CC3CC3)c21 (stereo not given),-6.63,-1.3,9.29,-1.66,-3.64,2.21,10.9,1.58,-5.13,0.231
CC(C)(C)n1ncc2c1NC(=O)CC2c1ccccc1 (stereo not given),-4.86,5.41,5.59,2.23,-3.15,13.2,12.2,3.72,14.6,96
Cn1cc(CN2CCOCC3(C2)CN(c2ccccc2)C(=O)CO3)cn1 (stereo not given),-5.71,9.09,-4.81,-1.85,0,5.03,-7.25,6.84,10.3,-1.15
CC(C)C(NC(=O)Cn1ccc(=O)n(C)c1=O)c1ccc(F)cc1 (stereo not given),1.48,18.2,-2.41,-7.09,5.53,7.19,22.3,6.86,18.8,-8.33
